For two compounds, Potency results are on record in PubChem BioAssay (NCATS).

Results filed as inconclusive are left out. Activity calls are given as the source filed them. Unless noted, the call rests on the fitted dose curve; in most records, active means well fitted activation curve with a large enough effect; inconclusive means small, poorly fitted or top-dose-only effect; inactive means no such curve, though single readings can be large or run the other way.

For assay [1], the target named is Cytochrome P450 1A2 (Homo sapiens) (UniProt P05177). The assay can be described thus: p450-cyp1a2 (AID 410; calls by dose curve; further: potency means the concentration at half of the fitted maximal effect). In short, it runs like this:
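Inhibition was calculated relative to 57 uM furafylline (full inhibition). The reaction used human CYP1A2 at 20nM with Luciferin-ME at its Km, 100uM, driven by an NADPH-regenerating system for 60 min at room temperature.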

Assay [2] has as its target Mitogen-activated protein kinase 10 (Mus musculus) (UniProt Q61831). Put plainly: JNK3 AlphaScreen Assay (AID 530; active means well fitted curve in either direction with a large enough effect, not every such curve was filed as active;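 further: kinase came from lysate of stimulated human HepG2 cells; signal reports phosphorylation of biotinylated GST-cJun 1-79 at Ser73 with 10 µM ATP; series mostly up to about 57 µM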). An outline of the steps:
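qHTS format: compounds tested as titrations against IL-1beta/TNF-alpha-activated HepG2 lysate JNK3 with biotin-GST-cJun substrate and 10 uM ATP at room temperature. Loss of anti-phospho-cJun AlphaScreen signal indicates inhibition.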
On the technique in general: Alpha assays give light when donor and acceptor beads are brought close together.

Assay [3] addresses Cytochrome P450 3A4 (Homo sapiens) (UniProt P08684). The assay can be described thus: qHTS Assay for Activators of Cytochrome P450 3A4 (AID 885). Further: nearly all actives have a fitted effect of over 65% in size. An outline of the steps:
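20nM CYP3A4 + 25uM Luciferin-PPXE (=KM), 200mM KPO4; cpd 10 min RT; NADPH regen, 60 min RT; stop w/ detection buffer, 20 min; luminescence. Normalized to 57 uM ketoconazole.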
In general terms: In qHTS, concentration-response curves come from the screen itself.

Chain of Cytochrome P450 3A4 (Homo sapiens) (P08684 whole entry, looked up): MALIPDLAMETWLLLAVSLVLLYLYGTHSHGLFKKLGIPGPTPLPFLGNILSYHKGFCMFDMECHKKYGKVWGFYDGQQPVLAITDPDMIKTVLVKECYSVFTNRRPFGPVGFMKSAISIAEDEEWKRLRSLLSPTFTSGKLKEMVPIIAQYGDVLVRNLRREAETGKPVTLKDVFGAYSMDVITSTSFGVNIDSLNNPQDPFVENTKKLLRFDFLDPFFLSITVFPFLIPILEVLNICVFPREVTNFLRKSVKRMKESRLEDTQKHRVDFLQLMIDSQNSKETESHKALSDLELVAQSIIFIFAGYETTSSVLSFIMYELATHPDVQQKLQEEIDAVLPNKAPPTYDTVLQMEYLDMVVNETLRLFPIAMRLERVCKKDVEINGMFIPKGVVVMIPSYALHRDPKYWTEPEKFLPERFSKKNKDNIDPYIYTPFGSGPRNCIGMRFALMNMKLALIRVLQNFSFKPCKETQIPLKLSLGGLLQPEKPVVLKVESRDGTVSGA
Chain of Cytochrome P450 1A2 (Homo sapiens) (P05177 whole entry, looked up): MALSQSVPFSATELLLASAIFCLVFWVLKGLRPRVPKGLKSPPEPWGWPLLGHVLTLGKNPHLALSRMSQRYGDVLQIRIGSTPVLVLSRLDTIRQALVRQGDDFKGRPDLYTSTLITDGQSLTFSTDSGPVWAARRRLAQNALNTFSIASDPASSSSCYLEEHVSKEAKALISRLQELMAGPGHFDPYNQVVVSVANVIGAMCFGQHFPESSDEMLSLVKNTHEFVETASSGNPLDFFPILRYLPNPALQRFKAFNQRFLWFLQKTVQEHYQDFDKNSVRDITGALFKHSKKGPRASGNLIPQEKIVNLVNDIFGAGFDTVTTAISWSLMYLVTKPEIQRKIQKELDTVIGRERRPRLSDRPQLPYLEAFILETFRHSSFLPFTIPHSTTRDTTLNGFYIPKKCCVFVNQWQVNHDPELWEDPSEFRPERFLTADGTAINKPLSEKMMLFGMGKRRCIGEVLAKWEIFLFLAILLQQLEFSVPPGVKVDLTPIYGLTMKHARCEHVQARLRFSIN

As for `CC[C@@]1(O)C(=O)COc2c1cc1n(c2=O)Cc2c-1nc1cccc(C(C)C)c1c2[Si](C)(C)C`, in assay [1], the Potency was 7.94 µM (active). Moreover, the Potency entry in assay [2] and in assay [3] was “inactive” in each case.
As for `c1ccc(-c2c3ccccc3nc3[nH]c4ccccc4c23)cc1`, the Potency in assay [1] is 0.501 µM (active). The Potency entry in assay [2] and in assay [3] was “inactive” each time.
